Laboratory results published in PubChem BioAssay (NCATS).
Records with an inconclusive call do not appear. Active and inactive are the calls of the source. Unless noted, calls come from the whole dose curve; as a rule, active = well fitted curve in the direction sought with a large enough effect; inconclusive = small, poorly fitted or top-dose-only effect, or another doubt; inactive = no such curve, though single readings can be large; an effect the other way counts as inactive or inconclusive.

Assays:
[1] = biological target: Guanine nucleotide-binding protein G(i) subunit alpha-1 (Homo sapiens) (UniProt P63096); assay: qHTS Assay for Inhibitors of RGS12 GoLoco Motif Activity (Green Fluorophore) (AID 879); note: potency is the fitted concentration of half-maximal effect
Outline: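 Fluorescence polarization assay: 50 nM Gαi1 with 10 nM FITC-labeled RGS12 GoLoco peptide in 10 mM Tris pH 7.5, 150 mM NaCl, 0.1 mM GDP, 0.05% NP40, 10 min at room temperature with compound.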

[2] = biological target: Pyruvate kinase (Leishmania mexicana) (UniProt Q27686); assay: qHTS Validation Assay for Inhibitors of Leishmania Mexicana Pyruvate Kinase (AID 945)
Outline: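 Substrate mix (0.5 mM PEP, 0.1 mM ADP, 7 mM MgCl2, 50 mM KCl, pH 7.2 imidazole) received compound by pin tool, then 0.2 nM LmPYK E451W. After 1 h at room temperature, PKLight was added and luminescence measured.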

[3] = biological target: Pyruvate kinase PKM (Homo sapiens) (UniProt P14618); assay: qHTS Assay for Activators of Human Muscle Pyruvate Kinase (AID 954; active = well fitted curve in the direction sought with a large enough effect, not every such curve was filed as active)
Outline: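 Purified human PKM2 (0.1 nM) with 0.5 mM PEP (Km) and 0.1 mM ADP in 50 mM imidazole pH 7.2, KCl, MgCl2, 1 h at room temperature; ATP formed read by coupled luciferase luminescence. Normalized to no-enzyme/110 uM thiadiazolimine inhibition; 0.3 nM enzyme column for activation.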

[4] = S16 Schwann cell PMP22 intronic element beta-lactamase assay (AID 624044; calls by dose curve; note: nearly all actives have a fitted effect of over 15% in size)
Outline: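 Rat S16 Schwann cells with beta-Lac driven by a PMP22 intronic element, compound-treated 24 h at 37 °C. LiveBLAzer FRET B/G read: 460 nm normalized to potassium clavulanate vs DMSO; 535 nm FRET as viability; concentration-effect curves classified.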

ATS95 = assay: qHTS profiling for inhibitors of Plasmodium falciparum proliferation (AID 504749); note: nearly all actives have a fitted effect of over 60% in size; note: potency is the fitted concentration of half-maximal effect; details: P. falciparum in erythrocytes, SYBR Green DNA, 72 h; series mostly up to 12.8 µM
Outline: (§1)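 Three-day growth assay of blood-stage parasites in erythrocytes (0.3% parasitemia, 2.5% hematocrit) at 37 C, 5% CO2, quantified by SYBR Green DNA staining after overnight detergent lysis.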

CP192 = assay: as above; details: P. falciparum in erythrocytes, SYBR Green DNA, 72 h; series mostly up to 28.7 µM
Outline: as §1

CP215 = assay: as above; details: P. falciparum in erythrocytes, SYBR Green DNA, 72 h; series mostly up to 28.7 µM
Outline: as §1

CP266 = assay: as above; details: P. falciparum in erythrocytes, SYBR Green DNA, 72 h; series mostly up to 28.7 µM
Outline: as §1

CP269 = assay: as above; details: P. falciparum in erythrocytes, SYBR Green DNA, 72 h; series mostly up to 12.8 µM
Outline: as §1

CP297 = assay: as above; details: P. falciparum in erythrocytes, SYBR Green DNA, 72 h; series mostly up to 12.8 µM
Outline: as §1

CP315 = assay: as above; details: P. falciparum in erythrocytes, SYBR Green DNA, 72 h; series mostly up to 12.8 µM
Outline: as §1

DIV14 = assay: as above; details: P. falciparum in erythrocytes, SYBR Green DNA, 72 h; series mostly up to 12.8 µM
Outline: as §1

DIV17 = assay: as above; details: P. falciparum in erythrocytes, SYBR Green DNA, 72 h; series mostly up to 12.8 µM
Outline: as §1

GB4 = assay: as above; details: P. falciparum in erythrocytes, SYBR Green DNA, 72 h; series mostly up to 12.8 µM
Outline: as §1

ICS = assay: as above; details: P. falciparum in erythrocytes, SYBR Green DNA, 72 h; series mostly up to 12.8 µM
Outline: as §1

P94_40 = assay: as above; details: P. falciparum in erythrocytes, SYBR Green DNA, 72 h; series mostly up to 12.8 µM
Outline: as §1

W2 = assay: as above; details: P. falciparum in erythrocytes, SYBR Green DNA, 72 h; series mostly up to 12.8 µM
Outline: as §1

CP260 = assay: as above; details: P. falciparum in erythrocytes, SYBR Green DNA, 72 h; series mostly up to 12.8 µM
Outline: as §1

[5] = S16 Schwann cell PMP22 intronic element firefly luciferase assay (AID 624032); note: nearly all actives have a fitted effect of over 30% in size; note: potency is the fitted concentration of half-maximal effect
Outline: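 Luciferase reporter of PMP22 intronic-element expression in stably transfected S16 rat Schwann cells, read by ONE-Glo luminescence after 24 h compound exposure at 37 C. Activity scaled between DMSO (0%) and positive-control PTC124; concentration-effect curves quality-classified.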

Measured: Potency

Chain of Pyruvate kinase PKM (Homo sapiens) (P14618 whole entry, looked up): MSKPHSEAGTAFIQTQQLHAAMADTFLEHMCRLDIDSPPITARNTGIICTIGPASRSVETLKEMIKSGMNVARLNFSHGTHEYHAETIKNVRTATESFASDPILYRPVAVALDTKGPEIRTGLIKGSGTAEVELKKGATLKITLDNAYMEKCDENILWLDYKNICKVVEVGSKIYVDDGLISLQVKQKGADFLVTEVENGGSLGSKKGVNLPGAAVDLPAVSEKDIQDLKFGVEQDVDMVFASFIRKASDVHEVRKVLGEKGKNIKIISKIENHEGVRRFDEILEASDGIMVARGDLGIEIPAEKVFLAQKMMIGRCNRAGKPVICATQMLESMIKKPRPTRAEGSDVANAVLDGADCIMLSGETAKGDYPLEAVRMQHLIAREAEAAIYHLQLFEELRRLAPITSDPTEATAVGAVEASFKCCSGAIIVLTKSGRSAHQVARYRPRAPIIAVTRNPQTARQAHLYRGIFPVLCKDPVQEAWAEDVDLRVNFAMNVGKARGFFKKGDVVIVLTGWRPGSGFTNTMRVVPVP
Chain of Pyruvate kinase (Leishmania mexicana) (Q27686 2-499 E452W): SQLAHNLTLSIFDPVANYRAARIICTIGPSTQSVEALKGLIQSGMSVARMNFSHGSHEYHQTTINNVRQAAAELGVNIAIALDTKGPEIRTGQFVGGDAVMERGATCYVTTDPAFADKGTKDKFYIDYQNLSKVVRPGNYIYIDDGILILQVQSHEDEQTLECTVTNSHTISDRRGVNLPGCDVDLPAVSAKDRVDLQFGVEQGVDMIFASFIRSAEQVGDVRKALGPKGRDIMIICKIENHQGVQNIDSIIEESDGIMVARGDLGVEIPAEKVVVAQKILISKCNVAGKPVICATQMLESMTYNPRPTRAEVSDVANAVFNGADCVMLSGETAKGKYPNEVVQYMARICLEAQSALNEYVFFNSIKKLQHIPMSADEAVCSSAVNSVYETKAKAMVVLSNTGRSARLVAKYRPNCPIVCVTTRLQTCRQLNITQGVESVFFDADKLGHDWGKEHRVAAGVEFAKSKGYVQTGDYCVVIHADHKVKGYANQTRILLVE
Chain of Guanine nucleotide-binding protein G(i) subunit alpha-1 (Homo sapiens) (P63096 whole entry, looked up): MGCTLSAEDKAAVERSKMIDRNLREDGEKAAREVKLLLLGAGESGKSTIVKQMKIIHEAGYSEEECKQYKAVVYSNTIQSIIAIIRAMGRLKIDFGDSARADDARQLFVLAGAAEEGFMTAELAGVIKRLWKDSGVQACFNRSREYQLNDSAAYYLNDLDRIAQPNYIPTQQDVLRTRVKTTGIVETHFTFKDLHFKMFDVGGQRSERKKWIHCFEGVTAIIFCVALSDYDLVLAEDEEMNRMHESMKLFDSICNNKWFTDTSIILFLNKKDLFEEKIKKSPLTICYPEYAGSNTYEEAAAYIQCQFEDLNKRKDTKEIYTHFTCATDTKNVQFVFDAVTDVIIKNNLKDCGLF

C[C@H](NCCc1ccc(O)cc1)[C@@H](O)c1ccc(O)cc1
not listed: CP260 | [5]
inactive: all other assays above

CCN(CC)CCC[C@H](C)Nc1c2ccc(Cl)cc2nc2ccc(OC)cc12
inactive: [2] | [3] | [4]
active: [1] 25.1 µM | ATS95 0.631 µM | CP192 0.478 µM | CP215 1.69 µM | CP260 0.501 µM | CP266 1.51 µM | CP269 0.757 µM | CP297 0.536 µM | CP315 3.01 µM | DIV14 0.478 µM | DIV17 0.536 µM | GB4 0.379 µM | ICS 0.158 µM | P94_40 0.562 µM | W2 0.338 µM

C[C@@](N)(Cc1ccc(O)c(O)c1)C(=O)O
inactive: [1] | [2] | [3]

CC[C@H](NC(C)C)[C@H](O)c1ccc(O)c(O)c1
active: [5] 11.4 µM
not listed: DIV14 | DIV17 | GB4 | ICS | W2 | CP260
inactive: all other assays above

CC(=O)O[C@@H](C)C[N+](C)(C)C
not listed: ATS95 | CP215 | P94_40
inactive: all other assays above

CN(C)[C@H]1C(=O)C(C(=O)NCN2CCCC2)=C(O)[C@]2(O)C(=O)C3=C(O)c4c(O)cccc4[C@@](C)(O)[C@H]3C[C@@H]12
not listed: [1] | [2] | [3] | [5]
inactive: all other assays above

CO[C@H]1C[C@@H](O[C@@H]2[C@H](C)[C@H](O[C@@H]3O[C@@H](C)C[C@@H](N(C)C)[C@@H]3O)[C@H](C)C[C@]3(CO3)C(=O)[C@H](C)[C@H](O)[C@H](C)[C@H](C)OC(=O)[C@@H]2C)O[C@@H](C)[C@H]1O
not listed: [1] | [2] | [3]
inactive: all other assays above

CCN(CC)CCC[C@H](C)Nc1ccnc2cc(Cl)ccc12
active: ATS95 10 µM | CP260 3.98 µM | CP269 9.53 µM | DIV14 1.69 µM | DIV17 3.79 µM | GB4 1.51 µM | ICS 3.98 µM | P94_40 5.01 µM | W2 6.01 µM
inactive: [1] | [2] | [3] | [5] | [4]

CN1[C@@H](CC(=O)c2ccccc2)CCC[C@@H]1C[C@@H](O)c1ccccc1
inactive: [1] | [2] | [3]

C[C@@H](CN(C)C)CN1c2ccccc2CCc2ccccc21
not listed: CP215 | CP269 | DIV14 | DIV17 | GB4 | ICS | P94_40 | W2
inactive: all other assays above

CC1(C)O[C@@H]2C[C@H]3[C@H]4C[C@H](F)C5=CC(=O)C=C[C@@]5(C)[C@@H]4[C@H](O)C[C@]3(C)[C@]2(C(=O)CO)O1
not listed: [1] | [2] | [3]
inactive: all other assays above

OCCN1CCN(CC/C=C2\c3ccccc3Sc3ccc(C(F)(F)F)cc32)CC1
inactive: [1] | [2] | [3]

CCN(CC)CC#CCOC(=O)[C@@](O)(c1ccccc1)C1CCCCC1
active: DIV14 7.57 µM | DIV17 4.78 µM | W2 5.36 µM
inactive: [1] | [2] | [3] | [5] | [4] | CP192 | CP215 | CP266 | CP315

O=c1[nH]c(=O)n([C@@H]2C[C@H](O)[C@H](CO)O2)cc1I
active: [5] 2.45 µM
not listed: [1] | [2] | [3]
inactive: all other assays above

CN(C)CC[C@H](c1ccc(Br)cc1)c1ccccn1
inactive: [1] | [2] | [3]

C[C@@H](C(=O)O)c1cccc(C(=O)c2ccccc2)c1
inactive: [1] | [2] | [3] | [5]

NS(=O)(=O)c1cc([C@@]2(O)NC(=O)c3ccccc32)ccc1Cl
not listed: [1] | [2] | [3] | CP266
inactive: all other assays above

CCCN[C@@H](C)C(=O)Nc1c(C)csc1C(=O)OC
not listed: [1] | [2] | [3] | [5]
inactive: all other assays above

NC(N)=NC[C@@H]1COC2(CCCCC2)O1
not listed: [1] | [2] | [3] | DIV17
inactive: all other assays above

COCCc1ccc(OC[C@H](O)CNC(C)C)cc1
inactive: all assays above

CCC[C@H]1C(=O)N2C(N(C)C)=Nc3ccc(C)cc3N2C1=O
not listed: [1] | [2] | [3]
inactive: all other assays above

COc1ccccc1OC[C@H](O)COC(N)=O
not listed: [1] | [2] | [3]
inactive: all other assays above

CN(N=O)C(=O)N[C@H]1[C@@H](O)[C@H](O)[C@H](CO)O[C@@H]1O
not listed: [1] | [2] | [3] | [4]
inactive: all other assays above

CC1=C(C(=O)O)N2C(=O)[C@@H](NC(=O)[C@@H](N)c3ccccc3)[C@@H]2SC1
inactive: [1] | [2] | [3]

CN(C)CCO[C@](C)(c1ccccc1)c1ccccn1
inactive: [1] | [2] | [3]

CC(=O)N(CC(O)CN(C(C)=O)c1c(I)c(C(=O)NC[C@@H](O)CO)c(I)c(C(=O)NC[C@@H](O)CO)c1I)c1c(I)c(C(=O)NC[C@@H](O)CO)c(I)c(C(=O)NC[C@@H](O)CO)c1I
not listed: [1] | [2] | [3] | DIV14 | W2 | [5]
inactive: all other assays above

CC(C)(O/N=C(\C(=O)N[C@@H]1C(=O)N2C(C(=O)[O-])=C(C[n+]3ccccc3)CS[C@@H]12)c1csc(N)n1)C(=O)O
not listed: [1] | [2] | [3] | [4]
inactive: all other assays above

Cc1ccccc1[C@@H](OCCN(C)C)c1ccccc1
inactive: [1] | [2] | [3]

Cn1c(=O)c2c(ncn2C[C@@H](O)CO)n(C)c1=O
not listed: [1] | [2] | [3]
inactive: all other assays above

CCN1CCC[C@@H]1CNC(=O)c1cc(S(N)(=O)=O)ccc1OC
inactive: [1] | [2] | [3]

O=C(O)/C=C\c1ccc(Cn2ccnc2)cc1
not listed: [1] | [2] | [3] | CP266 | CP269
inactive: all other assays above

COc1ccc(C[C@@H]2c3cc(OC)c(OC)cc3CC[N@+]2(C)CCC(=O)OCCCCCOC(=O)CC[N@@+]2(C)CCc3cc(OC)c(OC)cc3[C@H]2Cc2ccc(OC)c(OC)c2)cc1OC
not listed: [1] | [2] | [3] | CP192 | [5]
inactive: all other assays above

CO/N=C(/C(=O)NC1C(=O)N2C(C(=O)O)=C(CSc3nc(=O)c(O)nn3C)CSC12)c1csc(N)n1 (stereo not drawn)
not listed: [1] | [2] | [3] | [4] | DIV14 | W2
inactive: all other assays above
